The values below come from PubChem BioAssay (NCI).

Assay [1] can be described thus: NCI Yeast Anticancer Drug Screen. Data for the rad50 strain (AID 155).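 Note: 0% = growth of vehicle-only cultures of the same strain.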 Particulars: S. cerevisiae rad50 strain growth inhibition, active compounds read high. The procedure, abridged: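 Yeast carrying a defined DNA repair defect were exposed to test compounds, and growth was compared with vehicle-treated controls to give percent inhibition.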
A short description of assay [2]: NCI Yeast Anticancer Drug Screen. Data for the mec2-1 strain (AID 157). Particulars: S. cerevisiae mec2-1 strain, active compounds read high. A digest of the protocol: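 Growth inhibition is read against vehicle-treated controls after compound exposure of the mec2-1 yeast strain, which is defective in DNA damage repair or cell cycle control.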
Assay [3] in a line: NCI Yeast Anticancer Drug Screen. Data for the sgs1 mgt1 strain (AID 161).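 Note: 0% = growth of cultures given vehicle only.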 Particulars: S. cerevisiae sgs1 mgt1 strain, active compounds read high. A digest of the protocol: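 Growth of a repair-deficient yeast mutant was monitored after compound treatment and expressed as inhibition relative to vehicle-treated cultures.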
The nature of assay [4]: NCI Yeast Anticancer Drug Screen. Data for the cln2 rad14 strain (AID 165).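 Note: 0% = growth equal to vehicle treated cultures.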 As to conditions: S. cerevisiae cln2 rad14 strain, active compounds read high. A digest of the protocol:
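Growth inhibition, relative to vehicle-treated controls, is the read-out. The test organism is a yeast strain with defined genetic alterations, cln2 rad14.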

Assay [5] can be described thus: NCI Yeast Anticancer Drug Screen. Data for the bub3 strain (AID 167). Particulars: S. cerevisiae bub3 mutant strain, active compounds read high. A digest of the protocol:
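Compounds were applied to a genetically altered yeast strain carrying a cell-cycle control defect. Growth inhibition was scored against vehicle-treated controls.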

Assay [6] is described as follows: NCI Yeast Anticancer Drug Screen. Data for the mlh1 rad18 strain (AID 175). Particulars: S. cerevisiae mlh1 rad18 strain growth inhibition, active compounds read high. A digest of the protocol:
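Cells of a genetically altered yeast strain, deficient in DNA damage repair, were treated with compound. Their growth was then compared with that of vehicle-treated cultures to give inhibition.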

Where [7] appears, read: at 5.0 µM (retest, dose inferred, filed as 0.5).
The mark [8] stands for this setting: at 50.0 µM (retest, dose inferred, filed as 5.0).

The panel holds about 79,000 compounds, 15% with a hit somewhere; the sample as a whole holds those more often. A number with no mark means an inactive call. Calls of active or inactive are those of the source. Cut-off read from the data, not from the text of the source: active = growth inhibition above about 70%; inactive = the rest.

For `O=[N+]([O-])c1ccc(/C(=C\c2ccccc2)Cn2ccnc2)cc1`, the growth inhibition is 88% (active) in assay [1] (setting [7]); 94% (active) in assay [1] (setting [8]); 71.5% (active) in assay [1] (at 50.0 µM); 59% in assay [2] (setting [7]); 85% (active) in assay [2] (setting [8]); 77% (active) in assay [2] (at 50.0 µM). In addition, the growth inhibition was 84% (active) in assay [3] (setting [7]); 92% (active) in assay [3] (setting [8]); 71.3% (active) in assay [3] (at 50.0 µM); 89% (active) in assay [4] (setting [7]); 91% (active) in assay [4] (setting [8]); 64.8% in assay [4] (at 50.0 µM). Further, the growth inhibition was 78% (active) in assay [5] (setting [7]); 94% (active) in assay [5] (setting [8]); 81.8% (active) in assay [5] (at 50.0 µM); 80% (active) in assay [6] (setting [7]); 92% (active) in assay [6] (setting [8]); 75.5% (active) in assay [6] (at 50.0 µM).
As to `FC(F)(F)c1ccccc1NC(=S)SCc1ccc2c(c1)OCO2`, the growth inhibition in assay [1] (setting [7]) is 7%; in assay [1] (setting [8]) it was 95% (active); in assay [1] (at 50.0 µM), 98.8% (active); in assay [2] (setting [7]), 8%; in assay [2] (setting [8]), 98% (active); in assay [2] (at 50.0 µM) it was 99% (active). Further, the growth inhibition is 1% in assay [3] (setting [7]); 97% (active) in assay [3] (setting [8]); 99% (active) in assay [3] (at 50.0 µM); 2% in assay [4] (setting [7]); 96% (active) in assay [4] (setting [8]); 98% (active) in assay [4] (at 50.0 µM). Also, the growth inhibition was 3% in assay [5] (setting [7]); 95% (active) in assay [5] (setting [8]); 98.3% (active) in assay [5] (at 50.0 µM); 1% in assay [6] (setting [7]); 96% (active) in assay [6] (setting [8]); 99% (active) in assay [6] (at 50.0 µM).
As to `Fc1cccc(NC(=S)SCc2ccc(Cl)cc2)c1`, the growth inhibition is 20% in assay [1] (setting [7]); 98% (active) in assay [1] (setting [8]); 99.4% (active) in assay [1] (at 50.0 µM); 15% in assay [2] (setting [7]); 98% (active) in assay [2] (setting [8]); 99.7% (active) in assay [2] (at 50.0 µM). Besides, the growth inhibition in assay [3] (setting [7]) was 12%; in assay [3] (setting [8]), 99% (active); in assay [3] (at 50.0 µM), 99.7% (active); in assay [4] (setting [7]), -6%; in assay [4] (setting [8]), 99% (active); in assay [4] (at 50.0 µM) it was 99.5% (active). Besides, the growth inhibition is 10% in assay [5] (setting [7]); 98% (active) in assay [5] (setting [8]); 99.5% (active) in assay [5] (at 50.0 µM); 23% in assay [6] (setting [7]); 99% (active) in assay [6] (setting [8]); 99.6% (active) in assay [6] (at 50.0 µM).
